Compounds with a hit are over-represented: about 10% of the library has one in this group of screens.
G9a inh = qHTS Assay for Inhibitors of Histone Lysine Methyltransferase G9a. Histone-lysine N-methyltransferase EHMT2 (Homo sapiens), Q96KQ7. G9a H3K9 monomethylation, AlphaScreen, 2 h. Potency, µM (highest dose often 102 µM), most hits filed as inhibitors. 8.8% of 350,000 active; further: nearly all actives have a fitted effect of over 75% in size
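Signal arises when biotinylated H3K9 peptide, once monomethylated, bridges streptavidin donor and antibody-captured acceptor beads. Enzyme at 20 nM was preincubated 15 min with test compounds; peptide 500 nM and SAM 20 uM then reacted for 2 h.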
BAZ2B inh = qHTS Assay for Inhibitors of BAZ2B; 4.4% of 360,000 active; AlphaScreen BAZ2B-H3K14Ac peptide displacement; Potency, µM (doses to about 114 µM), usual class: inhibitors; further: nearly all actives have a fitted effect of over 60% in size
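Complex of BAZ2B and biotin-H3K14Ac (50 nM apiece) forms over 30 min at RT, then faces library compounds up to 110 uM for another 30 min; AlphaScreen beads added, 20 min dark incubation, luminescence read.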
GLS inh = qHTS for Inhibitors of Glutaminase (GLS); GLS enzymatic activity, qHTS titration; 0.21% of 410,000 active; Potency, µM (doses to about 45.5 µM), hits mostly inhibitors
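Assay buffer: 45 mM KH2PO4 pH 8.2, 0.02% Tween-20. hKGA acts on L-glutamine (1 mM solution added); product glutamate is reported by an oxidase/peroxidase Amplex Red coupling, with fluorescence taken at baseline and 30 min.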
L3MBTL1 block = qHTS Assay for the Inhibitors of L3MBTL1; AlphaScreen L3MBTL1–H3K9me1 peptide binding; Potency, µM (series often up to 57.1 µM), most hits filed as inhibitors; 0.66% of 230,000 active; AID 485360, 2010; further: nearly all actives have a fitted effect of over 60% in size
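L3MBTL1 50 nM + b-AHA-H3(1-15)K9me1 75 nM, 30 min RT; compound added, 30 min RT; streptavidin donor/Ni-chelate acceptor beads 10 ug/mL each final, 30 min RT dark; AlphaScreen read.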
JMJD2A Tudor = qHTS Assay for Inhibitors of JMJD2A-Tudor Domain | Lysine-specific demethylase 4A (Homo sapiens), O75164 | AlphaScreen JMJD2A-Tudor / H3K4me3 peptide binding | Potency, µM (doses to about 114 µM), usual class: inhibitors | 4.4% of 390,000 active | AID 504339, 2011; further: nearly all actives have a fitted effect of over 50% in size
HP1b binding inh = HTS for Inhibitors of HP1-beta Chromodomain Interactions with Methylated Histone Tails. AlphaScreen HP1-beta / biotin-H3K9me3 peptide binding. Potency, µM (top dose mostly 114 µM), hits mostly inhibitors. 0.56% of 390,000 active; further: nearly all actives have a fitted effect of over 70% in size
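AlphaScreen: HP1-beta (50 nM) preformed 30 min with biotin-H3(1-18)K9me3 peptide (50 nM) in PBS pH 7.4, 0.01% Tween-20. Compound added for 30 min at RT, then streptavidin donor/nickel chelate acceptor beads (10 ug/mL) for 30 min.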
Hits are given with their value; – = inactive; ? = inconclusive; · = no result shown; [ ] = dose if it differs, or a comment. The call rests on the fitted dose curve; in most records, active means well fitted curve in the direction sought with a large enough effect; inconclusive means small, poorly fitted or top-dose-only effect, or another doubt; inactive means no such curve, though single readings can be large; an effect the other way counts as inactive or inconclusive.

SMILES	G9a inh	BAZ2B inh	GLS inh	L3MBTL1 block	JMJD2A Tudor	HP1b binding inh
O=[N+]([O-])c1cc2c(cc1/C=N/NS(=O)(=O)c1ccc(Br)cc1)OCO2	11µM	–	–	–	–[11.4 µM]	?
CC(C)(C)c1ccc(/C=N/NC(=S)Nc2cccnc2)cc1	?	–	·	–	·	·
CC(=O)N1CCc2c(sc3c2c(=O)n(CCc2ccccc2)c(=O)n3Cc2ccc(F)cc2)C1	–	–	–	·	–	–
CSc1nc(C)c(C(=O)C[n+]2ccc(C)cc2)cc1C#N	–	–	–	–	–	–
CN1/C(=C\C(=O)COc2ccc3c(c2)OCO3)C(C)(C)c2ccccc21	?	28µM	–	–[11.4 µM]	?	?
CCC(=Nc1ccc(N)cc1)C1=C(O)C(C(=O)OC)C(C)(C)CC1=O (stereo unspecified)	50µM	?	–	28µM	–	–
Cc1noc(/C=C/c2cccnc2)c1[N+](=O)[O-]	44.7µM	–	–	·	–	–
CC(=O)N1CCc2c(sc3c2c(=O)n(-c2ccccc2)c(=O)n3CC(=O)c2ccc(F)cc2)C1	–	–	–	·	–	–
CSc1ccc(S(=O)(=O)N2CCC(C(=O)NC3CC3)CC2)cc1	35.5µM	–	–	·	–	–
CCCN1CCN(C(=S)Nc2ccc([N+](=O)[O-])cc2)CC1	28.2µM	–	–	–	–	–
Cn1ccnc1SC(=O)N1c2ccccc2Sc2ccccc21	?	?	–	·	20µM	–
c1ccc(Cc2nnc3sc(-c4ccc5c(c4)OCCO5)nn23)cc1	10µM	–	–	–	–	–
CC1(C)Oc2ccc3ccc(=O)oc3c2/C(=C/Nc2ccccc2)C1=O	71µM	?	–	·	?	–
N#Cc1ccc(NC(=O)c2ccc3c(c2)nnn3C2CCCC2)cc1	–	–	–	·	–	–
Cc1ccc2cc3cc(C(=O)N4CCN(c5ccc(Cl)cc5)CC4)oc3nc2c1	–	·	–	·	–	–
O=C1CS(=O)(=O)C2(C(=O)Nc3ccccc32)N1c1cccc(Cl)c1 (stereo unspecified)	22µM	–	–	·	–	–
O=[N+]([O-])c1ccc(-c2nc(-c3cccs3)c(-c3cccs3)[nH]2)cc1	·	–	–	?	20µM	?
Cc1cc(C)cc(-n2nnc(-c3nc(-c4ccccc4F)no3)c2C)c1	–	–	–	·	–	–
CN(C)c1ccc(N/C=C/C(=O)C(C)(C)C)cc1	?	39.8µM	–	·	50.1µM	–
CCN1C(=O)N(CC)c2cccc3cccc1c23	–	–	–	–	–	–
Oc1c(C(c2ccccc2)N2CCOCC2)sc2nc(-c3ccco3)nn12 (stereo unspecified)	–	–	–	·	–	–
COc1cccc(C=C2SC(=S)NC2=O)c1	·	·	–	·	–	–
COc1ccc(OC)c(NC(=O)CSc2ncc3c(n2)-c2ccccc2N(C)S3(=O)=O)c1	–	?	–	·	–	?
CCc1cc(-c2n[nH]c(=S)n2N)n(C)n1	10µM	79µM	–	–	8.9µM	?
CCOc1ccccc1N1CCN(Cc2cccc(OC)c2O)CC1	–	–	–	–	–	–
SMILES	G9a inh	BAZ2B inh	GLS inh	L3MBTL1 block	JMJD2A Tudor	HP1b binding inh
Cc1cccc(-n2c(=O)c3ccccc3n(Cc3ccc(F)cc3)c2=O)c1	–	–	–	·	–	–
CCOC(=O)C1CCN(C(=O)c2cc3cc4ccc(C)cc4nc3o2)CC1	79.4µM	–	–	·	–	–
Cc1ccc(C)c(NC(=O)Nc2ccc3c(c2)OCO3)c1	–[12.7 µM]	–	–	·	–	–
Cc1cc(NC(=O)CN2C(=O)NC(c3ccccc3)(c3ccc(C)c(C)c3)C2=O)no1 (stereo unspecified)	18µM	–	–	–	?	–
CC(C)c1ccc(NC(=O)C2CCN(S(=O)(=O)c3cccc4nsnc34)CC2)cc1	–	·	–	·	–	–
CCOC(=O)c1ccc(C(=S)N2CCCC2)cc1	10µM	–	–	·	–	?
CN1CCN(CCC(=O)Nc2ccc(Cl)cc2)CC1	11.2µM	–	–	·	–	–
CSc1ccc(-c2nnc(NC(=O)c3ccc4c(c3)OCCO4)o2)cc1	–	–	–	·	–	–
Cc1cc(NS(=O)(=O)c2ccc(Nc3nc(-c4sc(N)nc4C)cs3)cc2)no1	–[12.7 µM]	?	?	?	56µM	?
CCn1c(C)cc(/C=C2\NC(=O)N(Cc3ccc(Cl)cc3)C2=O)c1C	–	–	–	–	–	–
C[C@@H]1CCN(C(=O)[C@H](CCCNC(=N)N)NS(=O)(=O)c2cccc3c2NC[C@H](C)C3)[C@@H](C(=O)O)C1	–	·	–	·	·	·
O=C1c2ccccc2C(Nc2ccc(F)c(Cl)c2)N1Cc1ccco1 (stereo unspecified)	45µM	?	–	–	–	–
Cc1cc(F)ccc1NC(=O)CCS(=O)(=O)c1cc2c(cc1C)NC(=O)CO2	–	–	–	·	–	–
Cc1cc(C)nc(NS(=O)(=O)c2ccc(NC(=O)COc3ccccc3)cc2)n1	–	–	–	–	–	–
CC(=O)c1sc(Nc2cccc3ccccc23)nc1C	·	·	–	·	–	–
COc1cccc(CNC(C)C(=O)Nc2ccc3c(c2)OCCO3)c1 (stereo unspecified)	44.7µM	?	–	·	3.16µM	?
Cc1ccc(N2CC(C(=O)Nc3nnc(SCCN4CCOCC4)s3)CC2=O)cc1 (stereo unspecified)	?	–	–	·	–	–
Cc1cc(C(=O)CSc2nnnn2C)c(C)n1CCc1ccc(F)cc1	–	–	–	–	–	–
CCc1n(CC(O)COCC2CC=CCC2)c2ccccc2[n+]1C (stereo unspecified)	50µM	–	–	–	?	–
CC1(C)CC(NS(=O)(=O)OCC(Cl)(Cl)Cl)c2cc(C#N)ccc2O1 (stereo unspecified)	–	–	–	–	31.6µM	–
O=C(CCc1n[nH]c(=O)[nH]c1=O)N/N=C/c1ccco1	?	50µM	–	–	–	–

Compound activity (PubChem BioAssay)
